Assay results: PubChem BioAssay AID1233 (SRMLSC, 2008)
Measured potencies and affinities stand elsewhere. Active and inactive are the calls of the source.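 Rule for the calls: active = a dose-response curve fit returns a half-maximal inhibitory concentration, extrapolated values included; inactive = the fit returns no such concentration.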

Target: HMG-CoA reductase [Enterococcus faecalis] (UniProt Q9FD70)
Assay: inhibitors of E. faecalis class II HMGR, confirmation, biochemical, Enterococcus faecalis (AID 1233)
Conditions: purified E. faecalis HMGR, NADPH absorbance 340 nm kinetics; series mostly up to 100 µM

outcome, inactive:
CCOC(=O)c1c(NC(=O)CSc2nnc(C)s2)sc2c1CCC(CC)C2 (centres undefined)
Cc1ccc(N2CCN(C(=O)c3ccccc3NC(=O)/C=C\C(=O)O)CC2)cc1
O=C(COC(=O)c1cc([N+](=O)[O-])ccc1NCCO)c1ccc(Cl)cc1
O=C(Cn1cc(C(=O)C(F)(F)F)c2ccccc21)N1CCOCC1
Cc1ccc(S(=O)(=O)CCC(=O)NCCN2C(=O)S/C(=C\c3ccccc3)C2=O)cc1
CCC1CCCCN1C(=O)CCn1ccnc1 (centres undefined)
Brc1ccc(/C=N/Nc2ncnc3c2cnn3Cc2ccccc2)cc1
O=C(Nc1ccc(Cl)cc1)Nc1nnc(-c2ccncc2)s1
CCCNCc1cc(OC)c(OCc2ccccc2)cc1Br
CCN(CC)Cc1c(C(=O)N2CCc3ccccc3C2)nc2ccc(Cl)cn12
N#Cc1c(/N=C/c2ccco2)sc2c1CCCCC2
O=C(Nc1ccc(S(=O)(=O)Nc2ccccc2)cc1)C1COc2ccccc2O1 (centres undefined)
Cn1c(SCC(=O)N2CCCC2)nnc1-c1ccc(S(=O)(=O)N2CCCC2)cc1
OCC1CCCN(C(=S)Nc2ccc(Nc3ccccc3)cc2)C1 (centres undefined)
CCCC(=O)Nc1sc(C(=O)Nc2cccc(N)c2)c(C)c1C(=O)OC
C=C(C)Cn1c(-c2ccncc2)n[nH]c1=S
O=C(CSc1nc(-c2ccccc2)cs1)N1CCc2ccccc21
CCc1ccc(NC(=O)CN(c2cccc(C)c2)S(C)(=O)=O)cc1
COCCCNC(=O)CCCC(=O)NCCCOC
